Some test systems named below: HCT-15 colon; HT29 colon; SNB-75 CNS; SNB-19 CNS; U251 CNS; PC-3 prostate; SK-MEL-5 melanoma; UACC-62 melanoma; LOX IMVI melanoma; SK-MEL-28 melanoma.
Holding throughout (experiment): NCI-60 one-dose screen, 48 h (100 = growth as untreated, 0 = no growth, -100 = all killed)
Common to all, as to details: 10 µM unless noted

Compounds without any hit were thinned out: in the full panel of roughly 83,000, 20% have a hit.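 Note: values are percent growth. 100 is the growth of untreated cells, values between 100 and 0 indicate rising inhibition; between -100 and 0 indicates cell death.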 Values without a mark were called inactive. The source made the active and inactive calls. Rule for the calls: active = growth percent below 10; inactive = the rest.

Consider `O=C(O)c1ccc(-n2cc(/C=N/Nc3ccc(Cl)cc3Cl)c(-c3ccccc3)n2)cc1`, for which the growth was 72% in the assay on HCT-15 colon; 94.9% in the assay with HT29 colon; 88.4% with SNB-75 CNS; 101% with SNB-19 CNS; 90.5% with U251 CNS; 80.7% with PC-3 prostate. Further, the growth in the assay on SK-MEL-5 melanoma was 87.1%; with UACC-62 melanoma, 96.2%; in the assay on LOX IMVI melanoma it was 91.9%; with SK-MEL-28 melanoma it was 103%.
Consider `Nc1cccc(C(=O)Nc2ccc3c(O)c(N=Nc4ccc(N=Nc5ccc(S(=O)(=O)O)cc5)cc4)c(S(=O)(=O)O)cc3c2)c1`, for which the growth in the assay with HCT-15 colon was 108%; in the assay on HT29 colon, 99.1%; in the assay on SNB-75 CNS, 87.9%; in the assay on SNB-19 CNS, 106%; in the assay with U251 CNS, 109%; with PC-3 prostate, 91.9%. Besides, the growth was 104% in the assay on SK-MEL-5 melanoma, 97.4% in the assay on UACC-62 melanoma, 101% in the assay with LOX IMVI melanoma and 107% with SK-MEL-28 melanoma.
In the case of `Cc1cc(NC(=O)CNc2nc(Oc3ccc(F)cc3)nc(-c3ccc(F)cc3)n2)ccc1Cl`, the growth is 102% in the assay on HCT-15 colon; 94% in the assay on HT29 colon; 87.8% in the assay on SNB-75 CNS; 100% in the assay on SNB-19 CNS; 98.4% in the assay on U251 CNS; 89.1% in the assay on PC-3 prostate. For the same compound, the growth with SK-MEL-5 melanoma is 99.1%; in the assay with UACC-62 melanoma it was 97.5%; in the assay with LOX IMVI melanoma, 96.1%; with SK-MEL-28 melanoma, 109%.
With `NCCCn1c2c(c3cc(-c4ccn[nH]4)ccc3c1=O)C(=O)c1ccccc1-2`, the growth is 31.2% with HCT-15 colon; 9.31% (active) in the assay on HT29 colon; 42.2% with SNB-75 CNS; 55% with SNB-19 CNS; 37.1% with U251 CNS; 50% with PC-3 prostate. The growth in the assay on SK-MEL-5 melanoma is 58.4%; in the assay with UACC-62 melanoma it was 78%; in the assay with LOX IMVI melanoma, 47.1%; in the assay on SK-MEL-28 melanoma it was 111%.
`O=C(Nc1cc(Nc2ncccc2-c2ncnc3nc[nH]c23)ccc1F)c1cc(C(F)(F)F)cc(C(F)(F)F)c1`: the growth is -67% (active) in the assay with HCT-15 colon; -23.8% (active) in the assay on HT29 colon; -39.5% (active) with SNB-75 CNS; 13.7% in the assay on SNB-19 CNS; -12.1% (active) with U251 CNS; -45.1% (active) in the assay on PC-3 prostate. The growth with SK-MEL-5 melanoma is -17.5% (active); with UACC-62 melanoma it was -23.6% (active); in the assay with LOX IMVI melanoma, -69.4% (active); in the assay on SK-MEL-28 melanoma, -66.1% (active).
In the case of `[2H]c1nc(Nc2ncc3cc(C(=O)N(C)C)n(C4CCCC4)c3n2)c([2H])c([2H])c1N1C([2H])([2H])C([2H])([2H])NC([2H])([2H])C1([2H])[2H]`, the growth with HCT-15 colon was 79.9%; in the assay with HT29 colon, 27.6%; in the assay on SNB-75 CNS, 69.7%; in the assay on SNB-19 CNS it was 61.5%; in the assay with U251 CNS it was 56.1%; in the assay on PC-3 prostate, 54.6%. For the same compound, the growth with SK-MEL-5 melanoma was 72.3%; in the assay on UACC-62 melanoma it was 64.6%; in the assay with LOX IMVI melanoma, 40.2%; with SK-MEL-28 melanoma, 84.2%.
With `c1ccc(Sc2ncccn2)nc1`, the growth with HCT-15 colon is 102%; with HT29 colon it was 101%; in the assay on SNB-75 CNS it was 72.5%; in the assay with SNB-19 CNS, 89.9%; in the assay with U251 CNS, 104%; in the assay on PC-3 prostate it was 97.9%. The growth was 102% in the assay with SK-MEL-5 melanoma, 93.6% in the assay on UACC-62 melanoma, 92.6% in the assay with LOX IMVI melanoma and 109% in the assay with SK-MEL-28 melanoma.
For the compound `N#Cc1c(-c2ccc(F)cc2)nc(N/N=C/c2c[nH]c3ccccc23)nc1N1CCOCC1`, the growth with HCT-15 colon was 8.42% (active); in the assay with HT29 colon it was 18%; in the assay with SNB-75 CNS, 62.5%; with SNB-19 CNS, 89.7%; in the assay with U251 CNS it was 32.2%; with PC-3 prostate, 49.9%. In addition, the growth with SK-MEL-5 melanoma is 37.1%; in the assay with UACC-62 melanoma, 61.8%; in the assay with LOX IMVI melanoma, 20.6%; in the assay with SK-MEL-28 melanoma, 4.29% (active).
Take `Cc1ccc(C(=O)O)o1`: the growth in the assay on HCT-15 colon is 112%; in the assay on HT29 colon, 92.4%; with SNB-75 CNS, 90.7%; in the assay on SNB-19 CNS it was 112%; with U251 CNS it was 98.3%; with PC-3 prostate, 90.2%. The growth with SK-MEL-5 melanoma is 102%; with UACC-62 melanoma it was 107%; in the assay on LOX IMVI melanoma, 100%; in the assay with SK-MEL-28 melanoma, 108%.
For the compound `N#Cc1nc(-c2ccccc2)oc1S(=O)(=O)NCC(c1ccc(Cl)cc1)N1CCCCC1` (stereo not given), the growth in the assay with HCT-15 colon was 35.3%; with HT29 colon it was 25.1%; with SNB-75 CNS, 94%; in the assay on SNB-19 CNS, 88.1%; in the assay on U251 CNS it was 74.1%; in the assay on PC-3 prostate, 78.9%. The growth with SK-MEL-5 melanoma was 73.8%; in the assay on UACC-62 melanoma it was 80.2%; in the assay with LOX IMVI melanoma, 21.9%; in the assay on SK-MEL-28 melanoma, 96.3%.
Regarding `COc1ccc(C2N(c3cc(OC)c(OC)c(OC)c3)C(=O)C2(F)F)cc1F` (stereo not given), the growth in the assay with HCT-15 colon is 19.4%; with HT29 colon, 11.2%; in the assay with SNB-75 CNS it was 64.7%; in the assay on SNB-19 CNS, 52.9%; in the assay on U251 CNS it was 41.6%; with PC-3 prostate it was 35.9%. For the same compound, the growth in the assay with SK-MEL-5 melanoma was 8.08% (active); in the assay with UACC-62 melanoma, 55.5%; in the assay on LOX IMVI melanoma it was 27.1%; in the assay with SK-MEL-28 melanoma, 77.2%.
In the case of `COc1cc(/C=C/C(=O)/C=C/c2cc3ccc(Cl)cc3[nH]c2=O)ccc1O`, the growth in the assay on HCT-15 colon is 52.4%; with HT29 colon, 5.63% (active); with SNB-75 CNS, 74.4%; in the assay on SNB-19 CNS, 76.5%; in the assay on U251 CNS, 19.6%; in the assay with PC-3 prostate, 56.2%. Besides, the growth is 60.8% with SK-MEL-5 melanoma, 53.1% with UACC-62 melanoma, 19.8% in the assay with LOX IMVI melanoma and 98.8% in the assay on SK-MEL-28 melanoma.
Regarding `CCCCn1c2cc(OCc3cn(-c4ccc(Cl)cc4)nn3)ccc2c2ccnc(C)c21`, the growth is 17.7% with HCT-15 colon; 6.28% (active) with HT29 colon; 32.8% in the assay with SNB-75 CNS; 56.8% with SNB-19 CNS; 21.8% in the assay with U251 CNS; 44.7% in the assay on PC-3 prostate. Moreover, the growth in the assay with SK-MEL-5 melanoma was 38.9%; in the assay with UACC-62 melanoma, 33%; in the assay with LOX IMVI melanoma it was 20.1%; in the assay on SK-MEL-28 melanoma it was 67.9%.
Consider `CSc1nc(-c2ccc(F)cc2)c(C#N)c(N2CCOCC2)n1`, for which the growth was 98.6% in the assay on HCT-15 colon; 92.3% with HT29 colon; 73.8% in the assay with SNB-75 CNS; 92.9% in the assay with SNB-19 CNS; 89.3% in the assay on U251 CNS; 89.9% in the assay on PC-3 prostate. Also, the growth in the assay with SK-MEL-5 melanoma was 94.8%; with UACC-62 melanoma it was 78.9%; with LOX IMVI melanoma, 99.2%; with SK-MEL-28 melanoma it was 101%.

For the origin of these results see PubChem BioAssay (NCI).
